In all, about 350,000 compounds went through this assay and about 31,000 (8.9%) were called active. Another 15% or so got no clear call; they are omitted. Shown is part of a subset that was picked to be rich in actives. A number with no mark means an inactive call. The call rests on the fitted dose curve; in most records, active means well fitted inhibition curve with a large enough effect; inconclusive means small, poorly fitted or top-dose-only effect; inactive means no such curve, though single readings can be large or run the other way.
target: Histone-lysine N-methyltransferase EHMT2 (Homo sapiens) (UniProt Q96KQ7); assay: qHTS Assay for Inhibitors of Histone Lysine Methyltransferase G9a; conditions: G9a H3K9 monomethylation, AlphaScreen, 2 h; series mostly up to 59 µM; activity, negative = inhibition: at the top concentration; further: nearly all actives have a fitted effect of over 75% in size
Sequence (Q96KQ7 913-1193 limits assumed): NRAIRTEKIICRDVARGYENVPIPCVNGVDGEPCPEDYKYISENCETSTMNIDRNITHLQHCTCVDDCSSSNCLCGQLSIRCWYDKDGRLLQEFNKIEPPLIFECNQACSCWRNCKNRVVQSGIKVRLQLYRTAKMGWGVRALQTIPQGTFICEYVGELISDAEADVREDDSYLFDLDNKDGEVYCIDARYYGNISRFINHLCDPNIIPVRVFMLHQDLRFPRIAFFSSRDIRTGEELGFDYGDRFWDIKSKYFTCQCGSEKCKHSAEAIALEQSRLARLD
Outline: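 Chemiluminescent proximity detection of H3K9 monomethylation, read after 10 min bead incubation in the dark. Reaction: 20 nM G9a, 500 nM biotin-H3K9 peptide, 20 uM SAM cofactor, 2 h, room temperature, following 15 min enzyme-compound preincubation.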
On the % scale 0 is the no-effect control and ±100 the full control effect; potency means the concentration at half of the fitted maximal effect.

Compound | Potency | activity, negative = inhibition
Cc1ccc(S(=O)(=O)N(Cc2nc(-c3ccc(Cl)cc3)no2)C2CCCCC2)cc1 | – | 19%
COc1ccc(C2NC(=O)N(C)C3=C2C(=O)N(c2ccc(C(=O)O)cc2)C3)cc1 (stereo not drawn) | – | -0.267%
CCc1ccc(NC(=O)CSc2nnc(-c3cnccn3)n2Cc2ccco2)cc1 | – | -31.5% [at 12.7 µM]
COc1cc(C(=S)NCc2ccccc2)cc(Br)c1O | 2.51 µM (active) | –
Cc1cc(NC(=O)CSc2ncc(C(=O)Nc3ccc(Cl)cc3)c(=O)n2C)no1 | – | 2.93%
C/C(=N\N)c1c(-c2ccccc2)c2cc(Br)ccc2[nH]c1=O | – | 0.552% [at 102 µM]
Cc1ccc(C)c(N2CCN(C(=O)Cn3ncc4c(=O)oc5ccc(C)cc5c43)CC2)c1 | – | -1.95%
O=C(CSc1nc2nccnc2c(=O)n1Cc1cccs1)Nc1ccccc1F | – | 2.38% [at 102 µM]
O=[N+]([O-])c1cc(Br)c(O)c(/C=N/Nc2nc3ccccc3s2)c1 | – | 115% [at 102 µM]
COc1ccc(N2CC(C(=O)N[C@@H](C)C(=O)N3CCCCC3)CC2=O)cc1 (stereo partly drawn) | – | 13.8% [at 102 µM]
CC1=NN(Cc2ccccc2)C(=O)/C1=C/c1ccc(N(C)C)cc1 | 10 µM (active) | –
CCCn1c(O)c(CN2CCCC(C)C2)c(C)c(C#N)c1=O (stereo not drawn) | 14.1 µM (active) | –
Cc1ccc(Cl)cc1N1CCN(C(=O)c2cccn3c(=O)c4cc(Cl)ccc4nc23)CC1 | – | 23.6%
COc1ccc(/C=C/C(=O)NC(=S)N2CCCC(C(N)=O)C2)cc1 (stereo not drawn) | 79.4 µM (active) | –
CCc1ccccc1NC(=O)c1sc2nc3c(cc2c1N)CN(Cc1ccccc1)CC3 | – | -9.21%
O=C(CCc1nc(CN2CCN(S(=O)(=O)c3ccc(F)cc3)CC2)no1)N1CCCCC1 | – | -32.6%
C=CCSc1ccc(S(=O)(=O)N2CCN(C)CC2)cn1 | – | -18.7%
Cc1cccc(-n2cc(CN3CCN(C(=O)c4ncn[nH]4)CC3)c(-c3cccc(F)c3)n2)c1 | – | -37.2% [at 102 µM]
COc1ccc([C@H]2CC(=O)C=C(c3ccc(OC(F)(F)F)cc3)C2)cc1OC | – | -10% [at 2.33 µM]
O=C(C1COc2ccccc2O1)N(Cc1cccnc1)c1nc2c(F)cc(F)cc2s1 (stereo not drawn) | – | -4.58%
Oc1ccc(N=Nc2nccs2)c(O)c1 | 44.7 µM (active) | –
COc1ccc(-c2nn3c(-c4ccccc4)nnc3s2)cc1OC | 35.5 µM (active) | –
Cc1ccc2c(c1)N(CC(=O)NCC1CCCO1)C(=O)CO2 (stereo not drawn) | – | 12.4% [at 102 µM]
CN(C(=O)CSc1nnc(-c2ccc3c(c2)OCO3)o1)C1CCS(=O)(=O)C1 (stereo not drawn) | – | 23.8% [at 12.7 µM]

Compound | Potency | activity, negative = inhibition
Cc1oc(-c2ccccc2F)nc1CN1CCC(C(=O)NCCc2ccc(Cl)cc2)CC1 | – | -33.8%
CCn1c(=O)n(CC)c2cc(N3CCCC3)c(NC(=O)c3ccccc3Br)cc21 | 44.7 µM (active) | –
COc1ccc(CNC(=O)COC(=O)c2c(C)nn(-c3ccccc3)c2C)cc1OC | – | 4% [at 102 µM]
CCCCn1c(SCC(=O)N2CCOCC2)nc2c1c(=O)n(C)c(=O)n2C | – | -10.6%
CCc1ccc(C2C(C#N)=C(N)N(N(C)C)C3=C2C(=O)CCC3)s1 (stereo not drawn) | – | -12.3%
Cc1nn(-c2ccc(N3CCCCC3)nn2)c(C)c1CCC(=O)NCc1ccc(F)cc1 | – | 0.738%
CN1CCN(c2nc3c(c(=O)[nH]c(=O)n3C)n2Cc2cccc3ccccc23)CC1 | 25.1 µM (active) | –
CCC(=O)Nc1ccc(C)cc1-c1nc2ccccc2n(Cc2ccccc2)c1=O | – | -34%
Cc1ccc(-n2c(C)cc(/C=N/Nc3ccc([N+](=O)[O-])cn3)c2C)c(C)c1 | – | -11.9%
Cc1c(CC(=O)N2CCN(C(=O)C3COc4ccccc4O3)CC2)c(=O)oc2c(O)c(O)ccc12 (stereo not drawn) | 12.6 µM (active) | –
COc1ccc(OC)c(-n2cc3c(=O)n(C)c(=O)n(C)c3c2)c1 | 50.1 µM (active) | –
CC(=O)N1CCCc2cc(S(=O)(=O)N3CCC(C(=O)NCc4ccc(C)cc4)CC3)ccc21 | – | 14.7%
Cc1c(-c2cccc(Cl)c2)nc2ccccc2c1C(=O)OCC(=O)N(C)C1CCS(=O)(=O)C1 (stereo not drawn) | – | 3.46%
Oc1ccc(N2CCN(C(=S)NCc3ccccc3)CC2)cc1 | 10 µM (active) | –
CCN(C(=O)CSc1nnnn1-c1ccccc1OC)C1CCS(=O)(=O)C1 (stereo not drawn) | – | -20.6% [at 102 µM]
COc1ccc(-c2noc(CSc3nc4ccc(C)cc4[nH]3)n2)cc1 | – | 4.71%
CCSc1nc(C)c(CCOc2cccc(C)c2)c(=O)[nH]1 | – | -3.47%
CC(=O)c1sc(N)nc1C | – | -2.73% [at 2.33 µM]
CC(C)Cn1c(=O)c2ccccc2n2c(CCC(=O)N3CCN(c4cccc(Cl)c4)CC3)nnc12 | – | 7.95%
Cc1cc(=O)[nH]c(SCC(=O)N2c3ccccc3CC2C)n1 (stereo not drawn) | – | -1.7% [at 12.7 µM]
COc1ccccc1CN1CC2(CCN(S(=O)(=O)c3ccccc3)CC2)C1 | – | 8.67% [at 12.7 µM]
Cc1nn(CC(=O)NCCc2ccccc2)c(=O)c2c1sc1ccccc12 | – | -28.2%
Cc1[nH]c2ccccc2c1/C=N\NC(=O)Cn1nnc(-c2ccccc2)n1 | – | 20.7%
Cc1ccc(NC(=O)Cn2c(=O)n(-c3ccccc3)c(=O)c3c4c(sc32)CCCC4)cc1 | – | -2.86%

Compound | Potency | activity, negative = inhibition
Cc1cccc[n+]1CC(=O)c1ccccc1 | – | 14.2% [at 102 µM]
Cc1cc(OCCN2CCCC2)cc(C(C)C)c1 | 11.2 µM (active) | –
O=C(COC(=O)C1CC2CCCC(C1)C2=O)NC(=O)c1ccccc1 (stereo not drawn) | – | -4.63% [at 12.7 µM]
Cc1cc(/C=N/Nc2ccc([N+](=O)[O-])cn2)c(C)n1-c1cccc(C(=O)O)c1 | 15.8 µM (active) | –
CCN(CC)CCOCCOc1ccc(Cl)c2ccccc12 | – | -33.6% [at 102 µM]
CN(CC(=O)Nc1cccc(C(F)(F)F)c1)S(=O)(=O)c1cccs1 | – | -7.08%
O=C(CN1C(=O)NC2(CCCCC2)C1=O)N1CCN(C(=O)c2cccs2)CC1 | – | -17% [at 2.33 µM]
CC(C)c1ccc(NC(=O)COC(=O)c2ccc(CN3CCCC3=O)cc2)cc1 | – | -8.03% [at 12.7 µM]
CCCCN(C(=O)C1=NN(c2cc(C)ccc2C)C(=O)CC1)c1c(N)n(CCC)c(=O)[nH]c1=O | – | -9.41% [at 12.7 µM]
O=C(NCCC1CCCCN1S(=O)(=O)c1ccc(Cl)cc1)C(=O)NCc1ccco1 (stereo not drawn) | – | -5.87% [at 0.501 µM]
O=C(O[C@@H]1[C@H](Cc2ccccc2)NS(=O)(=O)[C@H]2C[C@@H]3C=C[C@]12O3)c1ccccc1Br | – | 6.72% [at 0.501 µM]
Cc1ccnc(NS(=O)(=O)c2ccc(NC(=O)c3oc4ccccc4c3C)cc2)n1 | 25.1 µM (active) | –
CN1c2ccc(Cl)cc2-c2nc(SCC(=O)Nc3cc(F)ccc3F)ncc2S1(=O)=O | – | 2.07%
COCCCNC(=S)NC(=O)c1ccc([N+](=O)[O-])cc1 | – | -14.4%
CC(NC(=O)CN(C)S(=O)(=O)c1ccc(F)cc1)C1CC2CCC1C2 (stereo not drawn) | – | 11.8% [at 12.7 µM]
Cc1ccc(/C=N/NC(=O)c2sccc2OCc2ccc(F)cc2)cc1 | – | -13.6%
CCCCN=C1C([N+](=O)[O-])=CC=C2C1=NC1(CCCCC1)N2O | 11.2 µM (active) | –
Cc1ccc(C(=O)NC(=S)NCCN2CCOCC2)cc1 | – | -39.8%
O=C(O)CCC(=O)Nc1ccc(N2CCOCC2)cc1 | – | -10.4%
Cc1ccccc1N1C(=O)C2ON(c3ccccc3)C(c3ccncc3)C2C1=O (stereo not drawn) | 44.7 µM (active) | –
O=C(NCC(c1ccco1)N1CCc2ccccc21)c1cccc(F)c1 (stereo not drawn) | 50.1 µM (active) | –
Cn1c(Cc2csc(N)n2)nnc1SC/C=C/c1ccccc1 | – | 12.8% [at 12.7 µM]
O=c1c(-c2ccccc2)cnc2n1CCS2 | – | 20.8% [at 12.7 µM]
Cc1ccc(-c2cc(C(F)(F)F)c(C#N)c(SCC(=O)Nc3ccccc3)n2)cc1 | – | 6.72%

Compound | Potency | activity, negative = inhibition
COc1ccc(F)cc1C(=O)COC(=O)c1n[nH]c(=O)c2ccccc12 | – | 0.826%
COc1ccc(CC(=O)N2CC(=O)Nc3ccc(Br)cc3C2c2ccc(F)cc2)cc1OC (stereo not drawn) | – | 2.61%
Cc1nn(-c2ccc(N3CCCCC3)nn2)c(C)c1CCC(=O)NCc1ccccc1F | – | 10.5%
S=c1[nH]nc(-c2ccc(Cl)cc2)n1CC1CCCO1 (stereo not drawn) | 7.94 µM (active) | –
C=CCn1c(SCC(=O)Nc2ccc(NC(C)=O)cc2)nc2sc(C)c(C)c2c1=O | – | 8.2% [at 12.7 µM]
COC(=O)c1cn(C(=O)c2ccc(Cl)cc2)c2ccccc12 | – | 231% [at 102 µM]
COc1ccccc1C(=O)NC(CCSC)C(=O)N1CCN(C/C=C/c2ccccc2)CC1 (stereo not drawn) | 56.2 µM (active) | –
COc1ccc(C(=O)NCC(c2ccc(N(C)C)cc2)N2CCc3ccccc32)c(OC)c1 (stereo not drawn) | – | -10.2%
COC(=O)c1c(-c2ccc(C)cc2)csc1N | 31.6 µM (active) | –
CCOc1ccc(-n2c(C)nc3c(cnn3-c3ccc(C)cc3)c2=O)cc1 | – | 11.5%
CC1Cc2cc(S(=O)(=O)CCC(=O)Nc3ccc(F)c(Cl)c3)ccc2N1C(=O)C1CC1 (stereo not drawn) | – | -7.75%
CN(C)c1nc(NN)nc(Nc2ccc(F)cc2)n1 | – | 5.01% [at 102 µM]
CCN(CC(=O)Nc1ccc(NC(C)=O)cc1)C(=O)C1CC(=O)N(Cc2ccc(C)cc2)C1 (stereo not drawn) | – | -0.244% [at 0.501 µM]
COc1ccccc1/C=N/N1CCN(Cc2ccccc2Cl)CC1 | – | 7.68% [at 0.501 µM]
Cc1cccc(N2C(=O)c3ccc(C(=O)Nc4cccc(C(=O)O)c4)cc3C2=O)c1 | – | -31.2% [at 102 µM]
Cn1c(SCC(=O)N2CCCCC2)nc2c(c1=O)SCC2 | – | 8.93% [at 102 µM]
CCS(=O)(=O)N1CCc2cc(C(=O)NCc3ccc(C)cc3)ccc21 | – | -2.49%
Cc1cc(NS(=O)(=O)c2ccc(NC(=O)c3cccnc3)cc2)nc(C)n1 | – | 2.52% [at 102 µM]
Cc1ccc(-c2nnc(Nc3cccc(Br)c3)c3ccccc23)cc1S(=O)(=O)NCC1CCCO1 (stereo not drawn) | – | -31.8%
CCN1C(=O)[C@@H]2[C@@H](c3ccc(-c4cccc(Cl)c4)cc3)N3CCC[C@@]3(C(=O)OC)[C@@H]2C1=O | – | 4.52% [at 2.33 µM]
O=C(CCCCO)c1ccc(O)c(Cl)c1 | – | 1.29% [at 2.33 µM]
